D1 ag = agonists of human D1 dopamine receptor | activation, % at 2 µM | hit rate 1% among 360,000 | HEK293 T-REx D1 cells, calcium flux, agonist mode | P21728
Target sequence (P21728 whole entry, looked up): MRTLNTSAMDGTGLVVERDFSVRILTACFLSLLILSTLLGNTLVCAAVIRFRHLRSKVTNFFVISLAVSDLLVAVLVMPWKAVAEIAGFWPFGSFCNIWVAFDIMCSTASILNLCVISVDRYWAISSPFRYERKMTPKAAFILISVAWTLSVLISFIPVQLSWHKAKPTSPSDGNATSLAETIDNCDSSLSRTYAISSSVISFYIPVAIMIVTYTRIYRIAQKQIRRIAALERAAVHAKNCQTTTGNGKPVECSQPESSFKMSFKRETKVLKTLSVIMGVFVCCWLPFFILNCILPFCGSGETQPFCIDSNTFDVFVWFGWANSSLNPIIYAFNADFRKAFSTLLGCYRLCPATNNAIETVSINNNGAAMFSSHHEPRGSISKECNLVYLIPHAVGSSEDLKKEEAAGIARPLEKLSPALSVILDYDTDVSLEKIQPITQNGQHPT
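Agonism was scored from calcium flux recorded over 180 s (1 read/s) after pintool compound addition, following a 10-cycle baseline. Cells were inducible force-coupled HEK293 TREx D1, plated overnight at 30 C and loaded with no-wash calcium dye.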
TRHR PAM = allosteric enhancers of human TRH receptor. AID 493056. TRHR cells, fluo-8 calcium fluorescence, EC20 TRH enhancement. hit rate 0.66% among 360,000. enhancement, % at 2 µM. P34981; in the data active means enhancement above about 30%
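TRHR-expressing cells loaded with fluo-8 calcium dye were read kinetically (ex 480/em 530) during compound addition, then stimulated with an EC20 of TRH (10 nM final). Enhancement of the Gq-mediated intracellular calcium response was scored.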
TRHR ag = TRH receptor (human) agonism; P34981; TRHR cells, calcium flux fluo-8, FDSS agonist mode; activation, % at 2 µM; hit rate 0.18% among 360,000
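Agonist-mode FDSS calcium read (Ex 480/Em 530, 1 s cycles) in 1536-well TRHR cells with fluo-8 dye, after 10-cycle baseline and 23 nL compound addition; TRH at EC20 (10 nM final) added afterwards for the enhancer phase.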
USP1-UAF1 inh = USP1/UAF1 (human) deubiquitinase inhibition; O94782; recombinant USP1/UAF1, Ub-Rhodamine cleavage fluorescence; Potency, µM (highest dose often 57.1 µM), usual class: inhibitors; hit rate 0.23% among 390,000; active means well fitted inhibition curve with a large enough effect; further: nearly all actives have a fitted effect of over 60% in size
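1 nM enzyme complex + cpd, 15 min RT; start with Ub-Rho 150nM final; kinetic fluorescence ex 480/em 540, 6 reads q60 s. Buffer 50mM HEPES pH 7.8, 0.5mM EDTA, 0.1 mg/ml BSA, 1mM TCEP, 0.01% Tween-20.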
D1 potentiator = potentiators of human D1 dopamine receptor; P21728; HEK293 TREx D1 cells, calcium flux, dopamine EC20 potentiation; potentiation, % at 10 µM; hit rate 0.036% among 360,000; AID 504651; in the data active means potentiation above about 30%
D1 antag = blocks dopamine activation of the human D1 receptor; P21728; HEK293 TREx D1 cells, calcium flux, dopamine EC80; active compounds read low; activity change, negative = inhibition, % at 10 µM; hit rate 3.2% among 360,000; AID 504652; in the data active means activity change below about -30%
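Calcium flux readout: force-coupled, inducible Hek293 Trex D1 line, cells induced overnight at 30 C with tetracycline, dye-loaded 30–90 min at RT. Antagonism scored against EC80 dopamine challenge given 180 s after compound.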
Hits are given with their value; i = inactive; ? = inconclusive; nt = no result shown; ! = not active in a repeat. A selection: hits, their analogues and other compounds. The true share with any hit is near 4.4%. Unless noted, no stated cut-off is given here; in the data, active means activation above about 30%; inactive means the rest.

SMILES	D1 ag	TRHR PAM	TRHR ag	USP1-UAF1 inh	D1 potentiator	D1 antag
CCOc1ccc(NC(=O)c2ccncc2)cc1	i	i	i	i	i	i
O=C(NCc1ccccc1Cl)c1ccc(CS(=O)Cc2ccc(Cl)cc2)o1 (configuration not stated)	i	i	i	i	i	-46.0
CC(=O)N1CCN(C(=O)C2(NC(=O)Nc3cccc(F)c3)CCCCC2)CC1	i	i	i	i	nt	i
COc1ccc2cc1Oc1ccc(cc1)C[C@H]1c3c(cc4c(c3Oc3cc5c(cc3OC)CCN(C)[C@@H]5C2)OCO4)CCN1C	i	i	i	i	i	-37
CCO[C@H]1OC(C(=O)NC2CC2)=C[C@@H](c2ccc3c(c2)OCO3)[C@@H]1CCCO	i	i	i	i	i	i
Cc1ccc(C)c(NC(=O)CSc2nnc(-c3cc4occc4n3C)n2-c2ccccc2C)c1	i	i	i	i	i	i
Cc1ccc(Oc2nnc(-c3cccs3)c3ccccc23)cc1	i	i	i	i	i	i
CCN1CCN(c2ccc(NC(=O)CCc3c(C)nc4c(-c5ccc(F)cc5)c(C)nn4c3C)cc2)CC1	i	i	i	i	i	-79
CC(NC(=O)Cn1c(-c2cccs2)cc2cc(F)ccc21)c1ccccc1 (configuration not stated)	i	i	i	i	i	i
Cc1ccc(S(=O)(=O)NCc2nc3nc(C)cc(C)n3n2)c(C)c1	i	i	i	i	i	-65!
O=c1c2cc(Cl)ccc2nc(-c2ccc(Cl)c(Cl)c2)n1O	87.7	i	i	i	i	-44.5
Cc1cccc(CC(=O)NC2CCCCCC2)c1	i	i	i	i	i	i
Cc1c2cnn(CC(=O)NCc3ccc(F)cc3)c(=O)c2c(C)n1Cc1ccccc1Cl	i	i	i	i	i	i
CCCNC(=O)c1onc(CSc2ccccn2)c1C(=O)NCCC	i	i	i	i	i	-37.5
COC(=O)c1ccc(/C=C/C(=O)c2ccc(OC)cc2)cc1	i	i	i	i	i	-38
COc1ccc(CCn2c(C)nc3c(c(=O)c4ccccc4n3C)c2=O)cc1	i	i	i	i	i	i
COCCCn1c(SCC(=O)Nc2ccc(OC)cc2)nc2c(sc3ccccc32)c1=O	i	i	i	?	i	i
Cc1sc2ncnc(SCC(=O)N3CCCC(C(F)(F)F)C3)c2c1C (configuration not stated)	i	i	i	i	i	-38
CCC(=O)N1c2ccccc2CC1C(=O)NCc1ccc(CC)cc1 (configuration not stated)	i	i	i	i	i	i
Cc1ccc(C)c(N2CCN(C(=O)Cn3cnc4onc(-c5ccc(F)cc5)c4c3=O)CC2)c1	i	i	i	?	i	i
COC(=O)c1sccc1NC(=O)Nc1cc(OC)ccc1OC	i	i	i	i	i	i
COc1cc(/C=C/C(=O)OCC(=O)Nc2ccc([N+](=O)[O-])cc2)ccc1O	31	i	i	i	i	i
CC(C)CCn1cnc2c1c(=O)[nH]c(=O)n2Cc1ccccc1	i	i	i	i	i	i
CCN1CCN(C(=O)c2ccc(CSc3ccc(C)cc3)cc2)CC1	183	i	i	i	i	i
COC(=O)C(Cc1c[nH]c2ccccc12)NC(=O)COc1ccc(Cl)cc1Cl (configuration not stated)	i	i	i	?	i	-32
SMILES	D1 ag	TRHR PAM	TRHR ag	USP1-UAF1 inh	D1 potentiator	D1 antag
COCCn1c2nc(=O)n(-c3ccccc3)c(=O)c-2nc2ccccc21	nt	nt	nt	28µM	nt	nt
COc1ccc(-n2ccnc(NCc3cccs3)c2=O)cc1	i	i	i	i	i	-34
COc1ccc(OC)c(S(=O)(=O)N2CCC(c3nc4ccccc4[nH]3)CC2)c1	i	i	i	i	i	i
Cc1c(NC(=O)c2ccc(-c3cccc([N+](=O)[O-])c3)o2)cccc1-c1nc2cc(Cl)ccc2o1	i	i	i	i	i	i
CCc1ccc(CNC(=O)Cn2nc(-c3ccc(Cl)cc3)ccc2=O)cc1	i	i	i	i	i	i
CCOC(=O)C1=C(CNCc2ccccc2)NC(=O)NC1c1ccc(C)cc1 (configuration not stated)	i	i	i	?	i	i
COc1ccc(NC(=O)Nc2ccc(F)c(Cl)c2)cc1	i	i	i	i	i	-49
Cn1nnnc1SCC(=O)NC(=O)Cc1ccccc1	i	i	i	i	i	-44
O=C(Cn1nc2c(cc1=O)CCCC2)Nc1ccccc1C(F)(F)F	i	i	i	i	i	i
O=C1NC(=Nc2ccccc2Cl)SC1(CO)CO	i	i	i	i	i	i
COc1cc2c3nnc(-c4ccc(F)cc4)c-3cn(Cc3ccc(C)cc3)c2cc1OC	i	i	i	31.6µM	i	i
O=C(NCCCN1CCN(c2ccc(F)cc2)CC1)c1ccc2nc(Cc3ccccc3)oc2c1	i	i	i	i	i	-38
CCc1nc(SCC(=O)Nc2ccc(NC(C)=O)cc2)n[nH]1	i	i	i	i	i	i
O=C1CC(c2nc3ccccc3[nH]2)CN1c1cccc(Cl)c1 (configuration not stated)	i	i	i	i	i	i
O=C(Nc1cccc(Cl)c1)Nc1csc([N+](=O)[O-])c1	i	i	i	i	i	-47.0
CCOC(=O)c1c(C)sc(-c2c(-c3cc(C)ccc3C)[nH]c3c2c(=O)[nH]c(=O)n3C)c1O	i	i	i	25µM	i	i
O=C(Nc1ccc(Br)cc1F)c1ccc2nsnc2c1	i	i	i	i	i	-33
CCOc1ccc(CCNC(=O)Cn2c(=O)c3cccn3c3ccc(F)cc32)cc1OCC	i	i	i	i	i	i
COc1ccc(CN(CCc2ccccc2)Cc2ccccc2)cc1OC	i	i	i	i	i	i
CCCc1cc(-c2n[nH]c(C)c2-c2ccc(C(=O)OCC)o2)c(O)cc1O	65	i	i	i	i	i
O=C(Cn1c(=O)nc(-c2ccccc2)c2cc(Cl)ccc21)NCCc1ccccc1	i	i	i	i	i	i
N#Cc1nc(Nc2cccc(C(F)(F)F)c2)nc(NC2CCCC2)n1	i	i	i	nt	i	i
COc1ccc(CCNC(=O)CCOc2ccc(C)cc2)cc1OC	i	i	i	i	i	i

Assay outcomes (PubChem)
